The source of these data is ChEMBL document CHEMBL1961873, “Compounds: GSK PKIS; Assays: Nanosyn kinase panel” (2012).

Test [1] has as its target T1, Aurora kinase A (Homo sapiens) (UniProt O14965).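 Note: values are mean percent inhibition.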
T1 sequence (whole entry): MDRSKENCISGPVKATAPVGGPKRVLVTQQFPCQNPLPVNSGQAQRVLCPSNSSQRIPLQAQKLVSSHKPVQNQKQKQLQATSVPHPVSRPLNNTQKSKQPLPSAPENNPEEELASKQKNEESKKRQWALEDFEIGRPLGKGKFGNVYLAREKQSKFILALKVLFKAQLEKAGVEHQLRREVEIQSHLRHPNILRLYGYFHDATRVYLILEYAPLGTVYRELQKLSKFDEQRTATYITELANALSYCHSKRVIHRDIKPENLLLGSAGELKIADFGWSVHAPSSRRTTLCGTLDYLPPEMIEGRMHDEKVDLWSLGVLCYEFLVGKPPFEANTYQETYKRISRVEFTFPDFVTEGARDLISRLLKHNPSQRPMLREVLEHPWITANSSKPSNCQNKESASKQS
Particulars: at 1 µM.

The target in test [2] is Aurora kinase B (Homo sapiens) (UniProt Q96GD4). As to conditions: at 0.1 µM.
Aurora kinase B (Homo sapiens), sequence (Q96GD4 whole entry): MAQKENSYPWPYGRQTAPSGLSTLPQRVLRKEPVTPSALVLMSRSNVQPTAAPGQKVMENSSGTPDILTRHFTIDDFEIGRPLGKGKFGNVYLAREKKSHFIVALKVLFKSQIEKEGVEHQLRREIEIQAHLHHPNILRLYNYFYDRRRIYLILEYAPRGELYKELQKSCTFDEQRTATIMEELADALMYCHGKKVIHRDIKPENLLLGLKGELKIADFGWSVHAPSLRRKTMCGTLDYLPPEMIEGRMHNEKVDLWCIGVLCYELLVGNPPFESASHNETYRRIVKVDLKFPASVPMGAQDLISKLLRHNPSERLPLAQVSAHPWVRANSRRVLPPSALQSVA
Test [3] shares this target. Particulars: at 1 µM.
The target in test [4] is T2, Aurora kinase C (Homo sapiens) (UniProt Q9UQB9).
T2 sequence (whole entry): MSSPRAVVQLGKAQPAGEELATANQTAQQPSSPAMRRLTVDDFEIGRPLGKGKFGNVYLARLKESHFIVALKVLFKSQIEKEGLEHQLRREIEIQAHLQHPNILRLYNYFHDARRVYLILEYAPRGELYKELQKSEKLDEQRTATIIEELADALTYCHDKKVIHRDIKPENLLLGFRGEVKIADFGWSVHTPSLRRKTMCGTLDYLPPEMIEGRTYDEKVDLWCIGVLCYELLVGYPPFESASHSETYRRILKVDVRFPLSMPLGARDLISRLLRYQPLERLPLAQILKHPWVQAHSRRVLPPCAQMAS
As to conditions: at 0.1 µM.

In test [5] the target is T2, Aurora kinase C (Homo sapiens). As to conditions: at 1 µM.
Test [6] has as its target Serine/threonine-protein kinase 10 (Homo sapiens) (UniProt O94804). As to conditions: at 0.1 µM.
Test [7] shares this target. Particulars: at 1 µM.
In test [8] the target is T3, Mitogen-activated protein kinase kinase kinase kinase 2 (Homo sapiens) (UniProt Q12851).
T3 sequence (whole entry): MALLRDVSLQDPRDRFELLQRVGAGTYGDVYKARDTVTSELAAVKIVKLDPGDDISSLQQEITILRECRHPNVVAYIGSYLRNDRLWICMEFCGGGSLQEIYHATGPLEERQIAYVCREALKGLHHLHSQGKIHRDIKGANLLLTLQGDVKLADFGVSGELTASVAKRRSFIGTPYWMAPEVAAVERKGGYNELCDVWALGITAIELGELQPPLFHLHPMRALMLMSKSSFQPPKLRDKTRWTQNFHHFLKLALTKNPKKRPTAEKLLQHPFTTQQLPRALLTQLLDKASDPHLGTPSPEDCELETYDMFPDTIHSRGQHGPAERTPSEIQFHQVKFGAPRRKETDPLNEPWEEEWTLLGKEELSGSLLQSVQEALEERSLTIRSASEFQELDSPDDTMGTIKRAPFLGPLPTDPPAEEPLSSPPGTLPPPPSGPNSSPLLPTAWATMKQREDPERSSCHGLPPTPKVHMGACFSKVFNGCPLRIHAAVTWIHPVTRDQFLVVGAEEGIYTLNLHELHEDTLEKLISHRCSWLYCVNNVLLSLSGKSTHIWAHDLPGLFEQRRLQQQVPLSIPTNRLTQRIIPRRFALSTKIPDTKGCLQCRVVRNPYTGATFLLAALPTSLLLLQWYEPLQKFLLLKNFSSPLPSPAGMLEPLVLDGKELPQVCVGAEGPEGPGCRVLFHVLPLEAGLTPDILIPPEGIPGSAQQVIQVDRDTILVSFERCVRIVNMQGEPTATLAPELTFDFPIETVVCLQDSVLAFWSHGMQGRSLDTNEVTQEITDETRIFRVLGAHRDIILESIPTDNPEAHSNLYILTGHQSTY
As to conditions: at 0.1 µM.

The target in test [9] is T3, Mitogen-activated protein kinase kinase kinase kinase 2 (Homo sapiens). Particulars: at 1 µM.
In test [10] the target is Mitogen-activated protein kinase kinase kinase kinase 4 (Homo sapiens) (UniProt O95819). Particulars: at 0.1 µM.
Mitogen-activated protein kinase kinase kinase kinase 4 (Homo sapiens), sequence (O95819 2-1239 limits assumed): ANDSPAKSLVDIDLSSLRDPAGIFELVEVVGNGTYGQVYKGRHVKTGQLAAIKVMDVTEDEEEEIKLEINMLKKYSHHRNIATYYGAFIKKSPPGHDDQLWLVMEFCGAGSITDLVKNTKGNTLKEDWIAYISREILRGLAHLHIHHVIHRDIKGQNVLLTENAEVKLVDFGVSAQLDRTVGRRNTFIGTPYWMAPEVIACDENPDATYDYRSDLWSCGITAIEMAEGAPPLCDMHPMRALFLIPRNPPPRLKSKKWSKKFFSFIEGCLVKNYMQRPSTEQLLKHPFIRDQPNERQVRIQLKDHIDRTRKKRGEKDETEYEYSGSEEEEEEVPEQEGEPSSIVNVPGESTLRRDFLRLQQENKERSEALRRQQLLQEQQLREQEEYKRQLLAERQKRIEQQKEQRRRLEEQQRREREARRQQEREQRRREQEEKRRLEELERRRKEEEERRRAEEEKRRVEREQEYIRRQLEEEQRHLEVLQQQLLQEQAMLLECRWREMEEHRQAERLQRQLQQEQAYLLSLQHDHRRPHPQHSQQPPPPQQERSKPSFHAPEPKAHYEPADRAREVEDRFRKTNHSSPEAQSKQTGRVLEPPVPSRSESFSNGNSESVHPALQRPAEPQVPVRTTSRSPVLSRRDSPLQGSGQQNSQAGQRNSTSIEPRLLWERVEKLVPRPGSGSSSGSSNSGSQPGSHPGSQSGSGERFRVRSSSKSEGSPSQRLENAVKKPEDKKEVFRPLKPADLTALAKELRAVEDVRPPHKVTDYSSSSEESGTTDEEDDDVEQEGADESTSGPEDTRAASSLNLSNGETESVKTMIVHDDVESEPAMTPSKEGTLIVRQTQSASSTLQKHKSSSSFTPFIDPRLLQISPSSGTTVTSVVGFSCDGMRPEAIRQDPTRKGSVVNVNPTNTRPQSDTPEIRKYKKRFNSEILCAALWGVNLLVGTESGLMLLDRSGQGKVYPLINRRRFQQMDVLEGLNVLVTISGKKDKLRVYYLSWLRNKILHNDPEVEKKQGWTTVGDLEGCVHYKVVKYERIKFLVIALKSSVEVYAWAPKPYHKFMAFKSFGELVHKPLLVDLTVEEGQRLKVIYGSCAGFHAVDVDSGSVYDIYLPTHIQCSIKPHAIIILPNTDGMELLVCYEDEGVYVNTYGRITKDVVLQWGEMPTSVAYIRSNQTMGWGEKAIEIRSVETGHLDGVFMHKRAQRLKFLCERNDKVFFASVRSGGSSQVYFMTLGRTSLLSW
Test [11] shares this target. Particulars: at 1 µM.
Test [12] addresses Dual specificity mitogen-activated protein kinase kinase 1 (Homo sapiens) (UniProt Q02750). Particulars: at 0.1 µM.
For test [13] the target is unchanged. As to conditions: at 1 µM.
For test [14], the target named is Misshapen-like kinase 1 (Homo sapiens) (UniProt Q8N4C8). As to conditions: at 0.1 µM.
Misshapen-like kinase 1 (Homo sapiens), sequence (Q8N4C8 whole entry, looked up): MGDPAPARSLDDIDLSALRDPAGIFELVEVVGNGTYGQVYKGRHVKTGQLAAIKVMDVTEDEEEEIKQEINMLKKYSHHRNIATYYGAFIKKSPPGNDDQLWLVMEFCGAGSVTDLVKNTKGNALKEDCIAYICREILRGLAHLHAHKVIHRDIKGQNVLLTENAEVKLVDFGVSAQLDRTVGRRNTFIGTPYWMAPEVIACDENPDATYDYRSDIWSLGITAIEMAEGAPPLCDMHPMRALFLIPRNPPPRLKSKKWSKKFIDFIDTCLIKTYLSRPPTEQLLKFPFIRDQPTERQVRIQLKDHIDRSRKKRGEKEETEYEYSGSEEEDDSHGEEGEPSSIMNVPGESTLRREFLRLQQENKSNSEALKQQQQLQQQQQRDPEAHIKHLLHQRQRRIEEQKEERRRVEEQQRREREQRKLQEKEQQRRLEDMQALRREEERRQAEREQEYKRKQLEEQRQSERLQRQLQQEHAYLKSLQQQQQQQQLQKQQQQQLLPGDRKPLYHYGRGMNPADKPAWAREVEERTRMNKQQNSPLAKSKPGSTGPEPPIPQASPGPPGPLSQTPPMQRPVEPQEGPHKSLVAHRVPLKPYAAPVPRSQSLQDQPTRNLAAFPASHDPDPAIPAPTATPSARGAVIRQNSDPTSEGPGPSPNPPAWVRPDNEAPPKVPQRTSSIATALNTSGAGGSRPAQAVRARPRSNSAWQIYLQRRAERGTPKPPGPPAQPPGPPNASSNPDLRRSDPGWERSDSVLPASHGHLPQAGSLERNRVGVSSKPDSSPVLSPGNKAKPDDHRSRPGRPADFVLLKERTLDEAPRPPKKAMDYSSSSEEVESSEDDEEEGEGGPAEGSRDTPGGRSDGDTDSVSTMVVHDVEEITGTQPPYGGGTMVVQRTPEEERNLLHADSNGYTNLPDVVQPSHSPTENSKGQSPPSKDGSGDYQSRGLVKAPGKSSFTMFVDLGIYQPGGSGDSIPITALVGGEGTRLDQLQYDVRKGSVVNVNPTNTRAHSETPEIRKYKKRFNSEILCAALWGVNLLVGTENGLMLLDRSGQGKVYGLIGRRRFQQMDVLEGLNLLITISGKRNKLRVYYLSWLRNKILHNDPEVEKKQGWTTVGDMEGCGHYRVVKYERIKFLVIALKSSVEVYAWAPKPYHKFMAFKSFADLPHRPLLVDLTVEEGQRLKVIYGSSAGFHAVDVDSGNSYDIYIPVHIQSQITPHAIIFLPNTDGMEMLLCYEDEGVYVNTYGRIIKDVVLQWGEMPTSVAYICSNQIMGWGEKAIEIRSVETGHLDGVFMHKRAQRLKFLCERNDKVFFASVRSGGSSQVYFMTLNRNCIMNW
Test [15] has the same target. Particulars: at 1 µM.
The target in test [16] is T4, Serine/threonine-protein kinase 4 (Homo sapiens) (UniProt Q13043).
T4 sequence (whole entry): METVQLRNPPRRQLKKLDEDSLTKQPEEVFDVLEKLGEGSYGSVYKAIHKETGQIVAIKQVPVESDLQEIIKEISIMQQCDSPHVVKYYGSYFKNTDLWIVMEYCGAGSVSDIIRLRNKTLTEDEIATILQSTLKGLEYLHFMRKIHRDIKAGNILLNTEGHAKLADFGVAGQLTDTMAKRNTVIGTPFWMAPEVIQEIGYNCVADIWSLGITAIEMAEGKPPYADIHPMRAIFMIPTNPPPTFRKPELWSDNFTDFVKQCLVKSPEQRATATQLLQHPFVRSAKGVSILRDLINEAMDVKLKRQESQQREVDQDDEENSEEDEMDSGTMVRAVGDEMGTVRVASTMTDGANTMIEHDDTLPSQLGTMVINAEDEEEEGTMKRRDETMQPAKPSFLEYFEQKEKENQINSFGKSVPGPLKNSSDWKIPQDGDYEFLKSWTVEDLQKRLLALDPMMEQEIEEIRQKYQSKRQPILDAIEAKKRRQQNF
Particulars: at 0.1 µM.

Test [17] has as its target T4, Serine/threonine-protein kinase 4 (Homo sapiens). Particulars: at 1 µM.
Test [18] concerns the target T5, Serine/threonine-protein kinase 3 (Homo sapiens) (UniProt Q13188).
T5 sequence (whole entry): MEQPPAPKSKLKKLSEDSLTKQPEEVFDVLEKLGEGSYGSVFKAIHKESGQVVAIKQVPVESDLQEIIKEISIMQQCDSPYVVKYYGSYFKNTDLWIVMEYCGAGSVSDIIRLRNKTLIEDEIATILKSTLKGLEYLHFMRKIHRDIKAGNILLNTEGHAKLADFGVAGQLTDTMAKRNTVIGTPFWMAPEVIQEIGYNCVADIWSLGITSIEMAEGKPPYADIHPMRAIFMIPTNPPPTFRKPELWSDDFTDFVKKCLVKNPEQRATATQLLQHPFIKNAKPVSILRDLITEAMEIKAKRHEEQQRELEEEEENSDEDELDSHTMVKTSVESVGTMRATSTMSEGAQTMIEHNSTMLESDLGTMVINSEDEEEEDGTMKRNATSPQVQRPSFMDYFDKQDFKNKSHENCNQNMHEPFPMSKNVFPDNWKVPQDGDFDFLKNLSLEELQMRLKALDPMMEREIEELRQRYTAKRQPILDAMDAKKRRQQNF
Particulars: at 0.1 µM.

The target in test [19] is T5, Serine/threonine-protein kinase 3 (Homo sapiens). As to conditions: at 1 µM.
Test [20] concerns the target Serine/threonine-protein kinase 26 (Homo sapiens) (UniProt Q9P289). As to conditions: at 0.1 µM.

Serine/threonine-protein kinase 10 (Homo sapiens), sequence (O94804 whole entry, looked up): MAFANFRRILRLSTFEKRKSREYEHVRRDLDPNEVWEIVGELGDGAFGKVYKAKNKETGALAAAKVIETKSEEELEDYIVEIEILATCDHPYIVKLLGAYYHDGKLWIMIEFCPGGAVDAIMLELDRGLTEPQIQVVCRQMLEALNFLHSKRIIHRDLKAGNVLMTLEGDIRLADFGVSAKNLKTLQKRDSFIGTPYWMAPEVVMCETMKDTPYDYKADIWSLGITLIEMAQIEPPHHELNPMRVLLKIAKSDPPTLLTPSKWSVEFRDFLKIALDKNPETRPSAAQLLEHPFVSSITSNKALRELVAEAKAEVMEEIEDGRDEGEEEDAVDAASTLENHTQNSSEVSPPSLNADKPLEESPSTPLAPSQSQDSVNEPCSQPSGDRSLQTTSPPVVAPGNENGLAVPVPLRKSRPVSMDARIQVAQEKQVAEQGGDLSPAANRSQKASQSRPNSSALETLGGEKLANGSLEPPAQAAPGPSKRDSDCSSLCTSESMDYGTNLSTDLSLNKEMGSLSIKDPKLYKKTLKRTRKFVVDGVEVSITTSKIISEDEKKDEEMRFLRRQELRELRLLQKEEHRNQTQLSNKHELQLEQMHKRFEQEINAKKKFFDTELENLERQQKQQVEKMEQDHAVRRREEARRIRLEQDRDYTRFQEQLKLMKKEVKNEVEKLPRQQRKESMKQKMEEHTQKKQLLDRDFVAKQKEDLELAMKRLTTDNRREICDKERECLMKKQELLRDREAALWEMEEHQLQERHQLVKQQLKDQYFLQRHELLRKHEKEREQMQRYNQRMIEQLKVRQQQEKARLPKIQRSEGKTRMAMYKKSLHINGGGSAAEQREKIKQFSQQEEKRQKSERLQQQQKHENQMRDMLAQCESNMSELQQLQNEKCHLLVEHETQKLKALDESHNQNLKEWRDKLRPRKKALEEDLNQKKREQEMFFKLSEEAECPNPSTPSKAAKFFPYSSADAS
Serine/threonine-protein kinase 26 (Homo sapiens), sequence (Q9P289 2-416 limits assumed): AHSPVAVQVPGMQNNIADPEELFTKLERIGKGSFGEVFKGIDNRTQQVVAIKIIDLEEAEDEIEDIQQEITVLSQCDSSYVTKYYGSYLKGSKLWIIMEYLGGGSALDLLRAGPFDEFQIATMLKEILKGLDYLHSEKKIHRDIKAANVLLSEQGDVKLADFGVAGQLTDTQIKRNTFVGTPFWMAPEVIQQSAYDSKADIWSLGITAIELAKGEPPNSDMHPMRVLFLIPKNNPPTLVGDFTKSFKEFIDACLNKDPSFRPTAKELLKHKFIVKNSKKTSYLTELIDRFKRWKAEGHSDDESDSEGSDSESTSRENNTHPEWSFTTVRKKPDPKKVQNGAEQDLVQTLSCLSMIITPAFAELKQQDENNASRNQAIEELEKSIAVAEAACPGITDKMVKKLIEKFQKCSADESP
Dual specificity mitogen-activated protein kinase kinase 1 (Homo sapiens), sequence (Q02750 whole entry): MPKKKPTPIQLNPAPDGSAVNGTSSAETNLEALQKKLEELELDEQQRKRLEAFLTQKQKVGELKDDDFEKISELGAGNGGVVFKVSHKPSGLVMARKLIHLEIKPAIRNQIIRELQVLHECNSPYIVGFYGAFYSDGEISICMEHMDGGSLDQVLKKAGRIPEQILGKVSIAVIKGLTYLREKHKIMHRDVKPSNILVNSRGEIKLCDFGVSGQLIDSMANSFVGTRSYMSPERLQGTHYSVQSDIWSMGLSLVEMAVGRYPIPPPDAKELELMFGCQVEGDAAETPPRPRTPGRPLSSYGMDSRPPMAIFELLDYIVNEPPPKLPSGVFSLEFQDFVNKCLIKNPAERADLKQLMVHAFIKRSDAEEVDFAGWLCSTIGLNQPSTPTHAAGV

On to `COc1ccc2ncnc(Nc3ccc(OCc4ccccc4)cc3)c2c1`, for which the inhibition came to 8.54% in [1]; 2.34% in [2]; 22% in [3]; 1.84% in test [4]; 10.5% in [5]; 4.51% in test [6]. Also, the inhibition was determined as 9.23% in [7]; 0.8% in test [8]; 1.74% in [9]; 3.79% in [10]; 7.18% in [11]; 3.95% in [12]. In addition, the inhibition in [13] came out at 2.41%; in [14], 3.65%; in test [15], 4.24%; in [16], 1.92%; in [17], 4.04%; in test [18] it was 1.62%. The inhibition was 3.92% in test [19] and -1.91% in test [20].
With `C[C@@H](Oc1cc(-n2cnc3ccc(OCC4CCN(C)CC4)cc32)sc1C(N)=O)c1ccccc1C(F)(F)F`, the inhibition in test [1] is -0.47%; in test [2], -2.46%; in [3] it was 2.14%; in test [4] it was -1.94%; in [5], 0.8%; in test [6], 64.5%. Besides, the inhibition in [7] was 90.5%; in test [8] it was 1.86%; in test [9] it was 12.1%; in test [10] it was -0.3%; in test [11], 1.19%; in [12], -0.27%. Also, the inhibition in test [13] was found to be 0.01%; in [14], 0.08%; in [15], 0.43%; in test [16], 29.1%; in test [17], 74.7%; in test [18] it was 11.4%. Also, the inhibition in test [19] is 56.7%.
In the case of `CCS(=O)(=O)c1ccc(OC)c(Nc2nccc(N(C)c3ccc4c(C)n[nH]c4c3)n2)c1`, the inhibition in test [1] worked out at 6.77%; in test [2], 3.25%; in [3], 7.33%; in test [4] it was 6.61%; in test [5] it was 28.2%; in [6], 43.4%. The inhibition in [7] was 83%; in test [8], 0.17%; in [9] it was 12.7%; in test [10], 4.51%; in [11], 15.6%; in test [12], 4.63%. Further, the inhibition in test [13] is 5.1%; in test [14] it was 3.64%; in [15], 11.7%; in test [16] it was 4.2%; in [17], 5.13%; in test [18] it was 4.58%. Further, the inhibition in test [19] was 5.24%; in [20] it was -2.14%.
As for `NS(=O)(=O)c1ccc(NC=C2C(=O)Nc3ccc4ncsc4c32)cc1`, the inhibition in test [1] amounted to 90.4%; in [2], 29.9%; in test [3] it was 69.6%; in test [4] it was 28.4%; in [5], 92.2%; in test [6], 6.33%. The inhibition in test [7] was found to be 26.9%; in test [8] it was 27.2%; in test [9], 66.5%; in test [10] it was 69.4%; in test [11], 79%; in test [12], 17.5%. The inhibition in test [13] is 68.3%; in [14], 62.9%; in [15], 78.9%; in test [16] it was 74.5%; in test [17] it was 80.4%; in test [18], 73.1%. Also, the values for the inhibition in [19] and in test [20] were 78.2% and 62.1%, respectively.
As to `COc1cc2ncnc(Nc3ccc(C)c(O)c3)c2cc1OC`, the inhibition was found to be 7.23% in test [1]; 4.5% in test [2]; 8.54% in test [3]; 1.17% in test [4]; 4.32% in [5]; 21.1% in test [6]. Besides, the inhibition in test [7] is 70.1%; in [8], 2.26%; in test [9], 5.63%; in test [10], 7.16%; in test [11], 21.4%; in test [12], 6.11%. The inhibition in test [13] stood at 5.54%; in test [14], 9.75%; in [15], 18%; in test [16], 5.24%; in test [17] it was 9.47%; in test [18], 5.84%. In addition, the inhibition was 8.26% in [19] and -1.09% in [20].
With `COc1cc(/C=N/Nc2ncnc3c2cnn3C(C)C)ccc1O`, the inhibition in test [1] was determined as 37.7%; in test [2], 3.34%; in test [3], 15.5%; in [4] it was 1.77%; in [5], 13.8%; in [6] it was 3%. Also, the inhibition in test [7] came out at 21.7%; in [8] it was 2.5%; in test [9], 9.5%; in test [10], 7.32%; in test [11] it was 21.4%; in [12], 2.16%. Further, the inhibition came out at 1.21% in test [13]; 6.6% in [14]; 19.1% in test [15]; 1.8% in test [16]; 7.78% in [17]; 1.29% in [18]. Besides, the inhibition stood at 8.02% in test [19] and 0.35% in test [20].
`CN(C)C(=O)O[C@@H]1CN[C@@H](C#Cc2cc3ncnc(Nc4ccc(OCc5cccc(F)c5)c(Cl)c4)c3s2)C1`: the inhibition in test [1] was determined as 8.44%; in test [2], 2.09%; in [3], 5.86%; in test [4], 0.89%; in test [5], 14%; in test [6], 1.67%. The inhibition in test [7] was 6.26%; in [8], 0.47%; in test [9], 2.35%; in test [10], 2.96%; in [11], 6.27%; in test [12], -0.21%. The inhibition in test [13] was 0.83%; in test [14], 2.49%; in test [15], 6.17%; in [16], -1.32%; in test [17], 0.53%; in test [18], -2.45%. In addition, the inhibition in test [19] is -0.68%; in test [20] it was 0.14%.

The inhibition is the change of the read-out against control, counted positive when it falls.
